# Screening data deposited in PubChem by several laboratories.
# Shown are actives, neighbours in structure and some others; about 3.3% of the full set was active somewhere.
# Efflux pump inh: inhibitors of Candida efflux pumps in yeast, primary screen, S. cerevisiae, Nile Red, multiplex; 330,000 tested, 0.44% active; inhibition, % at 10 µM; S. cerevisiae Candida pump triplex;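 active means plate passing quality check with inhibition over a set limit, or well fluorescence over plate mean plus 4 SD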;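 further: Nile Red retained in pooled yeast measured as flow cytometry median fluorescence; 0% = buffer negative control and 100% = Enniatin B positive control; higher means more Nile Red kept so more efflux inhibition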
# KCC2 mod: KCC2 cotransporter modulators, thallium flux, primary screen, cell-based, HEK293 KCC2, FluoZin-2 fluorescence, MLSMR; Solute carrier family 12 member 5 (Homo sapiens), Q9H2X9; 190,000 tested, 2.2% active; KCC2 cells, thallium flux FluoZin-2 fluorescence; AID 1456, 2008; B-score of Tl+ flux slope (higher = more flux/activation; lower = inhibition) at 10 µM;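 active means thallium flux slope and its plate-corrected score both differing from the plate sample mean at a set confidence after two filtering rounds, in either direction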;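 further: slope of fluorescence scaled to starting intensity during 10 to 20 s after thallium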
# Target sequence (Q9H2X9 whole entry, looked up): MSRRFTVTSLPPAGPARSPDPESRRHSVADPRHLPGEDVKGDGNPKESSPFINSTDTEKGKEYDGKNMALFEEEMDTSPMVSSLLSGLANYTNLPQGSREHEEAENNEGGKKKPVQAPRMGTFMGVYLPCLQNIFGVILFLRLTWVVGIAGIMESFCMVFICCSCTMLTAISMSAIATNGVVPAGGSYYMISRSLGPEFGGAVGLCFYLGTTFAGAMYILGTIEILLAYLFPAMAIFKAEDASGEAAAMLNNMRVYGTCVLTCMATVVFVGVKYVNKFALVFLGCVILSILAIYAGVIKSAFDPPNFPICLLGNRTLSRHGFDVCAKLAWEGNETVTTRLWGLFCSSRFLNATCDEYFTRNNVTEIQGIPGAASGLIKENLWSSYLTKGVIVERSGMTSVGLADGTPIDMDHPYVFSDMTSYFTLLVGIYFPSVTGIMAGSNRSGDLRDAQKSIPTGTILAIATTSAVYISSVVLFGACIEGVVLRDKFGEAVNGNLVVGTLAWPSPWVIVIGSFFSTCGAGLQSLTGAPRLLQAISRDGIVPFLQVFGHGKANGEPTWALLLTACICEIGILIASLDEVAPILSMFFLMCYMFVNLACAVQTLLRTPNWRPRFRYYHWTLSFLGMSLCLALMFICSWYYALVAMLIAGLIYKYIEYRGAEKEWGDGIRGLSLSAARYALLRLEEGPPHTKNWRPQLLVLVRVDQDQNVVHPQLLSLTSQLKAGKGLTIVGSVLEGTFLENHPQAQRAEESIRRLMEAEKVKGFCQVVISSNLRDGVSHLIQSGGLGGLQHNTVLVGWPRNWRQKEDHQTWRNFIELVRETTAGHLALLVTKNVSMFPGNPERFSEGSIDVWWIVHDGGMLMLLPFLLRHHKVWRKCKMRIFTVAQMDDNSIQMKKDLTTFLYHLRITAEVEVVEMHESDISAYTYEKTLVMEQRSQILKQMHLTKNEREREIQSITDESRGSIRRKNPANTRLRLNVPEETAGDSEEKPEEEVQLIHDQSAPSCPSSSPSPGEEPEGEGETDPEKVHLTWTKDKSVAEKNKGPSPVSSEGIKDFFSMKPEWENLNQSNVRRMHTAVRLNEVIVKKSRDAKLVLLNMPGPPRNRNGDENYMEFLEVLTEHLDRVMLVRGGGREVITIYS
# Calb FLC: C. albicans growth inhibition with fluconazole, primary screen, CaCi-2 strain, Alamar Blue fluorescence; 300,000 tested, 0.57% active; AID 1979, 2009; C. albicans CaCi-2 (fluconazole-resistant clinical isolate) + fluconazole, 48 h; growth inhibition, % (no concentration beside the values);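 active means growth inhibition above about 58% in most replicates, limit read from the data, passing the limit was not always enough; inconclusive means exactly half the replicates above a set limit; inactive means most replicates below a set limit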;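 further: all wells also contain fluconazole at 8 µg/ml as a sub-toxic cotreatment; 0% = median of DMSO wells and 100% = median of geldanamycin control wells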
# PHOSPHO1 block: PubChem AID 1565; recombinant PHOSPHO1, absorbance phosphatase assay; inhibition, % at 13.3 µM; 290,000 tested, 1.1% active; in the data active means inhibition above about 60%
# H9c2 protect: cardioprotection against H2O2-induced cell death, primary screen, uHTS, H9c2 cells, ATPLite luminescence. H9c2 cardiomyocytes, H2O2 injury protection, 2 h. protection from H2O2 cell death, % at 20 µM. AID 588492, 2011. 360,000 tested, 0.63% active;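 active means compounds giving at least 50% protection of heart cells from peroxide-induced death in the single-dose screen, raw or plate-pattern-corrected value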;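 further: 0% = DMSO wells with peroxide and 100% = DMSO wells without peroxide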
# * = called active by the depositor; ? = inconclusive; nt = not tested or not shown; ! = not active in a repeat.
SMILES,Efflux pump inh,KCC2 mod,Calb FLC,PHOSPHO1 block,H9c2 protect
Cc1ccc2nc(SCc3nc4ccccc4c(=O)[nH]3)[nH]c2c1,0,-0.017,51,25,58*
CCOCCCNC(=O)CCC(=O)NNc1nc2ccccc2c2nc(-c3ccccc3)nn12,0,2,1,-7,54*
O=C(NNC(=S)NCc1ccco1)c1ccc(Cl)s1,0,-1.3,6,103*,-11
COc1ccc(NC(=O)CN(C)C(=O)c2ccc(C)c(S(=O)(=O)N3CCCCC3)c2)cc1,nt,nt,nt,nt,2
C=CCn1c(=O)c2ccccc2n2c(=S)[nH]nc12,0,nt,6,-103,-2
COc1cc(NC(=O)c2ccc(C)cc2C)ccc1NC(=O)c1cccs1,0,nt,8,19,5
Cc1c(NC(=O)CSc2ccccn2)c(=O)n(-c2ccccc2)n1C,0,0.41,5,-8,-4
O=C(Cn1cncn1)NCc1ccccc1Br,0,1.1,-16,20,4
C(#Cc1ccccc1)C[N+]1(CC#Cc2ccccc2)CCCCC1,0,1,82*,20,-19
O=C(NCCCl)NNC(=O)c1cc2ccccc2cc1O,0,-1.1,29,-33,1
CCn1c(-c2cc(-c3ccccc3)sc2N)n[nH]c1=S,0,3.8,19,77*,-1
O=C(N/N=C/c1ccncc1)c1cc(C2CC2)nc2ccccc12,0,nt,-2,22,0
CCn1c(SCC(=O)N/N=C/C=C\c2ccco2)nc2ccccc21,0,-2.9,7,-29,4
Nn1c(COc2cccc(Br)c2)nnc1SCC(=O)N1CCc2ccccc2C1,0,-3,3,82*,-3
Cc1ccc(S(=O)(=O)NCC(=O)N(c2ccccc2)C(C(=O)NCc2ccccc2)c2ccco2)cc1 (configuration not stated),-3,-1.8,0,-8,58*
CC(=O)c1ccc(S(=O)(=O)N2CCN(C(=O)CN3C(=O)NC4(CCCC4)C3=O)CC2)cc1,0,nt,nt,nt,6
C=CCn1c(=S)[nH]c2nc3c(cc2c1=O)CCCC3,0,126*,-32,-3,-6
O=C(Cn1cc([N+](=O)[O-])cn1)N1CCN(c2ccccc2)CC1,0,nt,3,24,0
CN1C(=O)c2ccccc2N(C)C1c1cccc(O)c1 (configuration not stated),0,nt,4,44,4
O=C(NN=Cc1cccc([N+](=O)[O-])c1)c1cccc2ccccc12,nt,nt,nt,nt,0
CC(=O)c1ccc(OCc2cc(C(=O)NC(C)c3cnn(C)c3)no2)cc1 (configuration not stated),0,nt,6,62*,3
Cn1nccc1C(=O)NC(=S)Nc1sc2c(c1C#N)CCCCC2,0,nt,5,68*,-20
C[C@H]1[C@@H](c2ccccc2)Oc2ccc(Cl)cc2S(=O)(=O)N1Cc1ccc(F)cc1F,nt,nt,nt,nt,-8
COc1ccc(OC)c(C2CC(=O)N3CN(c4ccc(C)c(Cl)c4)CSC3=C2C#N)c1 (configuration not stated),0,nt,1,79*,-8
S=C(Nc1ccccc1)N1CCOCC1,0,1.5,21,-27,-9
SMILES,Efflux pump inh,KCC2 mod,Calb FLC,PHOSPHO1 block,H9c2 protect
CCCc1c(C(=O)N/N=C(\C)c2ccc(CC(C)C)cc2)nnn1-c1nonc1N,nt,nt,nt,nt,0
COc1ccc2nc3n(c(=O)c2c1)-c1ncccc1C(=O)NC3CC(C)C (configuration not stated),nt,nt,nt,nt,23
CC1(C)Cc2c(sc3ncn(N)c(=N)c23)CO1,0,1.3,-17,6,18
COc1ccc(OC)c(NC(=O)COC(=O)CCc2nc3ccccc3c(=O)[nH]2)c1,0,nt,nt,nt,27
Cc1cccc(C(=O)NCC(=O)N2CCCCCCC2)c1,0,nt,nt,nt,9
Cc1nnc2ccc(-c3cccc(NC(=O)c4ccc(Cl)nc4)c3)nn12,0,-1.7,4,14,63*
